These results are taken from PubChem BioAssay (NCI).

Structures are written as SMILES. The panel holds about 83,000 compounds, 20% with a hit somewhere; the sample as a whole holds those more often.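 How to read the values: 0–100, growth inhibition (40 = 60% inhibited); 0, no net growth; -100 to 0, cell death (-40 = 40% of starting cells died; -100 = all dead).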 Values without a mark were called inactive. The source made the active and inactive calls. How the source made its calls: active means growth percent below 10; inactive means the rest.

Holding throughout (assay): NCI-60 one-dose screen, 48 h (100 = growth as untreated, 0 = no growth, -100 = all killed)
The test system of experiment [1] is HT29 colon. The conditions noted are these: 10 µM unless noted.
For experiment [2], the system named is SNB-75 CNS. As to conditions: 10 µM unless noted.
Experiment [3] has as its system SNB-19 CNS. The conditions noted are these: 10 µM unless noted.
Experiment [4] has as its system U251 CNS. As to conditions: 10 µM unless noted.
The test system of experiment [5] is PC-3 prostate. As to conditions: 10 µM unless noted.
The subject of experiment [6] is SK-MEL-5 melanoma. The conditions noted are these: 10 µM unless noted.
In experiment [7] the test system is UACC-62 melanoma. The conditions noted are these: 10 µM unless noted.
Experiment [8] concerns LOX IMVI melanoma. The conditions noted are these: 10 µM unless noted.
Experiment [9] has as its system SK-MEL-28 melanoma. The conditions noted are these: 10 µM.
The test system of experiment [10] is SK-MEL-2 melanoma. As to conditions: 10 µM unless noted.
The test system of experiment [11] is EKVX NSCLC. The conditions noted are these: 10 µM unless noted.
The subject of experiment [12] is SN12C renal. As to conditions: 10 µM unless noted.
Experiment [13] concerns UO-31 renal. The conditions noted are these: 10 µM unless noted.
Experiment [14] has as its system ACHN renal. As to conditions: 10 µM unless noted.
Experiment [15] relates to CAKI-1 renal. As to conditions: 10 µM unless noted.
Experiment [16] deals with CCRF-CEM leukemia. The conditions noted are these: 10 µM unless noted.
The subject of experiment [17] is MOLT-4 leukemia. As to conditions: 10 µM unless noted.
The test system of experiment [18] is SR leukemia. The conditions noted are these: 10 µM unless noted.
Experiment [19] concerns A498 renal. The conditions noted are these: 10 µM unless noted.
Experiment [20] relates to TK-10 renal. As to conditions: 10 µM unless noted.

For the compound `Clc1ccc(COc2ccc(Nc3ncnc4onc(-c5ccccc5)c34)cc2)cc1`, the growth in experiment [1] is 92.2%; in experiment [2] it was 67.8%; in experiment [3], 91.6%; in [4] it was 94%; in [5], 67%; in [6], 83%. The growth was 64.2% in experiment [7]; 86.7% in [8]; 92.1% in experiment [9]; 101% in [10]; 95.6% in [11]; 87.8% in experiment [12]. Moreover, the growth in experiment [13] is 90.5%; in experiment [14], 41.7%; in experiment [15], 84.6%; in experiment [16], 73.2%; in [17], 85.9%; in experiment [18] it was 43.8%.

With `Cc1cc(Br)c(N)c(Br)c1`, the growth in [1] is 106%; in experiment [2], 84.3%; in experiment [3], 103%; in experiment [4], 96.4%; in experiment [5] it was 93%; in [6], 102%. In addition, the growth was 98.6% in [7]; 93.6% in [8]; 101% in experiment [9]; 110% in experiment [10]; 95.6% in [11]; 109% in [12]. The growth in [13] was 102%; in [14], 99.1%; in [15], 98%; in experiment [19] it was 84.1%; in experiment [16], 103%; in [17], 96.4%. The growth in experiment [18] is 100%.

In the case of `Cc1sc2ncn(CC(=O)Nc3ccc(S(N)(=O)=O)cc3)c(=O)c2c1C`, the growth in experiment [1] is 107%; in experiment [2], 86.1%; in [3], 98.5%; in [4], 100%; in experiment [5] it was 101%; in experiment [6], 99.3%. Further, the growth is 96.5% in experiment [7]; 99% in experiment [8]; 110% in experiment [9]; 106% in experiment [10]; 95.8% in experiment [11]; 98.6% in experiment [12]. Also, the growth in experiment [13] is 73.1%; in experiment [14], 103%; in experiment [15], 95.4%; in [19], 100%; in experiment [16], 105%; in [17], 102%. In addition, the growth in experiment [18] is 117%.

Consider `O=C1c2cc(Cl)ccc2Oc2cc([N+](=O)[O-])ccc2N1c1ccc(F)cc1F`, for which the growth is 79% in experiment [1]; 69.8% in [2]; 91.9% in experiment [3]; 86.6% in [4]; 89.4% in experiment [5]; 68.7% in [6]. Moreover, the growth in [7] is 81.2%; in experiment [8], 95.4%; in [9], 114%; in experiment [10] it was 80.3%; in experiment [11], 108%; in experiment [12], 101%. For the same compound, the growth in experiment [13] is 71.2%; in experiment [14], 90.6%; in [15], 59%; in experiment [16] it was 85.3%; in [17] it was 57.4%.

On to `COc1cc(CNC(=O)Cc2ccccc2)ccc1OCc1cn(-c2ccc(F)cc2)nn1`, for which the growth was 111% in experiment [1]; 91.7% in [2]; 103% in experiment [3]; 97.3% in experiment [4]; 98.5% in [5]; 89.1% in experiment [6]. Moreover, the growth in experiment [7] was 85.3%; in experiment [8], 99.6%; in experiment [9], 103%; in [10], 101%; in experiment [11] it was 94.2%; in experiment [12] it was 93.1%. In addition, the growth in experiment [13] is 80.7%; in experiment [20], 112%; in experiment [14] it was 94.9%; in experiment [15], 91.2%; in [16], 100%; in experiment [17], 114%. Besides, the growth in experiment [18] was 106%.

For `COc1cc(/C=C2\CN(C)C/C(=C\c3cc(CN4CCCCC4)c(O)c(OC)c3)C2=O)cc(CN2CCCCC2)c1O`, the growth in experiment [1] is 3.56% (active); in experiment [2] it was 66.9%; in experiment [3], 70.9%; in [4], 15%; in experiment [5], 32.7%; in experiment [6], 70.6%. The growth was 60.6% in experiment [7]; 5.17% (active) in experiment [8]; 93.5% in experiment [9]; 73.2% in experiment [10]; 46% in experiment [11]; 38.2% in [12]. Also, the growth in experiment [13] was 57%; in experiment [20], 57.6%; in [14], 39%; in [15] it was 55.9%; in [16] it was 19.9%; in experiment [17] it was 16.5%. Besides, the growth in [18] is 28.5%.

On to `O=c1oc2ccc(Br)cc2c(=O)n1-c1ccc(Br)cc1F`, for which the growth in experiment [1] is 34.8%; in experiment [2], -42.4% (active); in [3], 16.9%; in experiment [4], -5.99% (active); in [5], -4.81% (active); in experiment [6] it was -84.8% (active). In addition, the growth in [7] is -40.7% (active); in experiment [8], 2.66% (active); in experiment [9], -22.6% (active); in [10], -18% (active); in [11], 3.25% (active); in [12] it was -1.73% (active). In addition, the growth in [13] was -19.5% (active); in [20], 18.9%; in [14] it was -6.06% (active); in [15], -10.6% (active); in experiment [16] it was 9% (active); in [17] it was -16.6% (active). Moreover, in [18], the growth was 3.7% (active).

On to `COc1ccc2occ(C3=C(c4c[nH]c5ccccc45)C(=O)NC3=O)c2c1`, for which the growth in [1] was 17.2%; in [2], 16.6%; in experiment [3] it was 51.1%; in experiment [4], 43.6%; in experiment [5], 62.7%; in experiment [6], 47.4%. Further, the growth in experiment [7] was 37.9%; in experiment [8], 44.9%; in experiment [9], 58.6%; in experiment [10] it was 43.7%; in experiment [11], 49.4%; in experiment [12], 38.4%. The growth in [13] is 40.4%; in [20], 81.5%; in [14] it was 70.2%; in [15] it was 36.6%; in [16], 51.9%; in [17], 30.2%. For the same compound, in experiment [18], the growth is 29.4%.
